Sm TGR inh – inhibitors of Schistosoma mansoni thioredoxin glutathione reductase | Q962Y6 | purified TGR, DTNB reduction, TNB absorbance 405 nm | Potency, µM (titrated, usually from 114 µM), actives largely listed as inhibitors | 360,000 compounds, 3% hits | AID 485364; further: nearly all actives have a fitted effect of over 60% in size
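First, TGR (20 nM dispensed) and NADPH were mixed with compound. Second, a 15 min room-temperature incubation followed. Third, further NADPH and then DTNB were added to start the reaction. Finally, TNB absorbance was monitored kinetically.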
Giardia FBPA inh – blocks Giardia fructose-bisphosphate aldolase activity; A8B2U2; purified Giardia FBPA; Potency, µM (titrated, usually from 59.6 µM), usual class: inhibitors; 290,000 compounds, 0.71% hits; AID 2451; further: nearly all actives have a fitted effect of over 55% in size
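Giardia FBPA (40 nM reagent) was preincubated 10 min at RT with compound (up to 57.5 uM final), then substrate plus GAPDH/TPI/NAD/arsenate coupling system with diaphorase/resazurin was added; resorufin fluorescence (525/598 nm) was read after 20 min.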
LmPK inh – inhibitors of Leishmania mexicana pyruvate kinase; purified LmPK, Kinase-Glo ATP luminescence, 1 h; Potency, µM (highest dose often 57.5 µM), actives largely listed as inhibitors; 290,000 compounds, 0.37% hits; AID 1721
Target sequence (Q27686 whole entry, looked up): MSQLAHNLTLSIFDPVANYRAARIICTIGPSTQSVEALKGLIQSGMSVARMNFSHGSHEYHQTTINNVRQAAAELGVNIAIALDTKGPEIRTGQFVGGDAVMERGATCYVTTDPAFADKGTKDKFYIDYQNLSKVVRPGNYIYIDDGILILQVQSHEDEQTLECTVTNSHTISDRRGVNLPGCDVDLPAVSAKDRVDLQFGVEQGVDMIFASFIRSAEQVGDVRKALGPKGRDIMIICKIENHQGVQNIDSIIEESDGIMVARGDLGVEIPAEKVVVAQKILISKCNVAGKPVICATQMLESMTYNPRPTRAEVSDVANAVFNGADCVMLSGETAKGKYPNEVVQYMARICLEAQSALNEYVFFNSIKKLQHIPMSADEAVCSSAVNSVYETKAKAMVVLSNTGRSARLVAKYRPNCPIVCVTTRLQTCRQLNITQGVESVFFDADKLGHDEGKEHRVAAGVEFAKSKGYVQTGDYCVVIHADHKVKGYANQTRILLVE
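Purified LmPK (0.1 nM) converted ADP (0.1 mM) to ATP with PEP (0.5 mM) in imidazole buffer pH 7.2 with KCl and MgCl2, 1 h at room temperature. ATP was read by Kinase-Glo luminescence; data normalized to uninhibited and no-enzyme controls.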
TbPYK inhibitor – blocks Trypanosoma brucei pyruvate kinase; Potency, µM (top dose mostly 76.8 µM), usual class: inhibitors; 410,000 compounds, 0.12% hits; AID 624173; TbPYK enzyme, Kinase-Glo Plus ATP luminescence, 45 min; further: nearly all actives have a fitted effect of over 50% in size
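Quantitative HTS: titrated library compounds versus trypanosomal pyruvate kinase in TEA buffer (pH 7.2) containing KCl, MgCl2, BSA and Tween-20. Reactions were initiated with ADP, 130 uM final. Kinase-Glo Plus luminescence was read after 45 min at RT.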
CHX counter – counter-screen hit for Shiga toxin inhibitors, cycloheximide; cell reporter, cycloheximide protein synthesis inhibition counterscreen; max response, %; 300,000 compounds, 12% hits; AID 2314; in the data active means max response mostly above about 13%, no sharp cut-off; inactive means mostly below about 14%; further: read at 38.3 µM for the half of the compounds with a filed dose
Shiga toxin inh – blocks Shiga toxin action in Vero cells | Vero cells, Shiga toxin protein synthesis inhibition reporter | inhibition, % at 38.7 µM | 290,000 compounds, 9.2% hits; in the data active means inhibition mostly above about 28%, no sharp cut-off; inactive means mostly below about 43%
Large screens that a line does not name were inactive. This excerpt belongs to a sample that is enriched for hits. Unless noted, the call rests on the fitted dose curve; in most records, active means well fitted curve in the direction sought with a large enough effect; inconclusive means small, poorly fitted or top-dose-only effect, or another doubt; inactive means no such curve, though single readings can be large; an effect the other way counts as inactive or inconclusive.

CC(=O)c1c(C)[nH]c(C(=O)Nc2ccc(C)cc2Br)c1C	CHX counter 25, Shiga toxin inh 66
COc1ccc(-n2ncc(C(C)NS(=O)(=O)c3cc(F)ccc3C)c2C)cc1 (stereo not drawn)	CHX counter 21 (no result: Giardia FBPA inh)
CS(=O)(=O)Nc1cccc(-c2ccc3ncnc(NC4CC4)c3c2)c1	none (no result: Sm TGR inh, LmPK inh, TbPYK inhibitor, CHX counter, Shiga toxin inh)
Cc1cccc(-n2c(O)c(/C=C/C=Nc3ccccc3)c(=O)[nH]c2=O)c1	none
CCCCN1C(=O)/C(=C\c2ccco2)C(=O)N(CCc2ccccc2)C1=O	none
CCC(=O)Nc1ccc2c(c1)Cc1cc([N+](=O)[O-])ccc1-2	none (no result: Sm TGR inh, Giardia FBPA inh, LmPK inh, CHX counter, Shiga toxin inh)
COc1cc(NS(=O)(=O)c2ccc(NC(=S)NC(=O)c3ccc(F)c(F)c3)cc2)nc(OC)n1	Sm TGR inh 22.4µM (no result: Giardia FBPA inh)
CC(C)C(=O)Nc1cccc(NC(=O)c2cccc(Br)c2)c1	none
Cc1ccc(-c2nc3cc(C)ccc3o2)cc1	LmPK inh inconclusive, CHX counter 33, Shiga toxin inh 118
CCC(COC(=O)Nc1cccc(C)c1)NC(=O)OCC(C)C (stereo not drawn)	CHX counter 36, Shiga toxin inh 87
Cc1cc(C)cc(NC(=O)Nc2ccc(N3CCCCC3)cc2)c1	CHX counter 38
O=C(Nc1cccnc1)c1cc2c(s1)-c1ccccc1OC2	CHX counter 43, Shiga toxin inh 54
c1coc(Cn2nnnc2CN2CCN(C3CCCC3)CC2)c1	Sm TGR inh 32µM
O=C(Cn1nc(Cl)nc1Cl)c1cc2ccccc2oc1=O	Sm TGR inh 14.1µM
CCNC(=O)[C@H]1CCCN1C(=O)[C@H](CCCN=C(N)N)NC(=O)[C@H](CC(C)C)NC(=O)[C@H](CC(C)C)NC(=O)[C@@H](Cc1ccc(O)cc1)NC(=O)[C@H](CO)NC(=O)[C@@H](Cc1c[nH]c2ccccc12)NC(=O)[C@H](Cc1cnc[nH]1)NC(=O)[C@@H]1CCC(=O)N1	none (no result: Sm TGR inh, Giardia FBPA inh, LmPK inh, CHX counter, Shiga toxin inh)
Cc1ccc2c(CSc3nc4ccccc4c(=O)n3CCCO)cc(=O)oc2c1C	Shiga toxin inh 109.3
O=c1c2ccccc2sn1-c1cccc(Cl)c1	TbPYK inhibitor 7.08µM (no result: Sm TGR inh, Giardia FBPA inh, LmPK inh, CHX counter, Shiga toxin inh)
COc1cccc(-c2cncnc2NCc2cccnc2)c1	none (no result: Sm TGR inh, LmPK inh, TbPYK inhibitor, CHX counter, Shiga toxin inh)
COC(=O)C(Cc1ccccc1)NC(=O)COc1ccc(C(C)(C)C)cc1 (stereo not drawn)	none
COc1ccc2nc(NC(=O)c3cccc(OCc4c(C)noc4C)c3)sc2c1	Sm TGR inh inconclusive, CHX counter 43.6, Shiga toxin inh 118.2
CCOC(=O)c1sc(=NC(=O)c2ccc(OC(C)C)cc2)n(C)c1C	none
Cc1cc(NCc2ccccc2)n2ncc(-c3ccccc3)c2n1	CHX counter 67, Shiga toxin inh 93
Cc1ccc(N2C(=O)CC(Sc3ncccc3C(=O)O)C2=O)cc1 (stereo not drawn)	none
CC1=NN=C(c2ccccc2)C(c2c[nH]c3ccccc23)N1O (stereo not drawn)	none
CCN(CC)C(=O)C1=C(C)N(Cc2ccccc2)C(=O)C(CC(=O)NCc2cccs2)C1 (stereo not drawn)	none (no result: Sm TGR inh, Giardia FBPA inh, LmPK inh, CHX counter, Shiga toxin inh)
O=c1c2ccccc2sn1-c1nccs1	Giardia FBPA inh inconclusive, TbPYK inhibitor 5.62µM
CC[C@H]1[C@@H]2C=C[C@@H]3[C@H]4C/C=C\C(=O)NCCC[C@@H]5NC(=O)C(=C5O)C(=O)CC[C@@H]4C[C@@H]3[C@H]2C[C@H]1C	none (no result: Sm TGR inh, LmPK inh, TbPYK inhibitor)
O=C(COc1cc(Cl)c(Cl)cc1Cl)NC(=O)Nc1ccc2c(c1)OCCO2	CHX counter 76, Shiga toxin inh 145
Cc1ccc(SCn2nnc3ccccc3c2=O)c(C)c1	CHX counter 51, Shiga toxin inh 118
O=C(Nc1ccc2c(c1)N(C1CCCC1)C(=O)c1ccccc1S2)c1ccccc1F	none (no result: Giardia FBPA inh, LmPK inh, CHX counter, Shiga toxin inh)
O=C(CSc1cccs1)Nc1ccc(Cl)cc1	CHX counter 53.5, Shiga toxin inh 50.2
CN(Cc1ccco1)c1ncnc2ccc(-c3ccc4c(c3)OCCO4)cc12	none (no result: Giardia FBPA inh, LmPK inh, TbPYK inhibitor, CHX counter, Shiga toxin inh)
COc1ccc(-c2cc(C(=O)NC3CCCC3)c3ccccc3n2)cc1OC	none (no result: Sm TGR inh, Giardia FBPA inh, LmPK inh, CHX counter, Shiga toxin inh)
COc1ccc(/C=N/N2CCN(C)CC2)cc1OC	none
COc1ccc(-c2noc(-c3ccc4c(c3)OCO4)n2)cc1	CHX counter 14
COc1cccc2cc(NC(=O)C3CCCCC3)c(=O)oc12	CHX counter 16.2
Nc1cc(-c2ccc(Cl)cc2)nn1-c1ccccc1	CHX counter 43, Shiga toxin inh 72
CCOc1ccc(Cl)cc1C1CC(=O)Nc2cc(OC)c(OC)c(OC)c21 (stereo not drawn)	none (no result: Giardia FBPA inh, LmPK inh, CHX counter, Shiga toxin inh)
CCOC(=O)c1c(C)[nH]c(CCC(=O)NCc2ccccc2C)c1C	none (no result: Giardia FBPA inh, LmPK inh, CHX counter, Shiga toxin inh)
Fc1ccccc1CSc1nnnn1-c1ccc2c(c1)OCO2	CHX counter 16
S=C(c1ccc(-c2ccc(Cl)cc2)o1)N1CCCCC1	Sm TGR inh inconclusive, CHX counter 39.1, Shiga toxin inh 95.5
CCCCCCCOc1ccc(OC(=O)c2cccnc2)cc1	none
COc1ccc(-c2nnc(SCC(=O)Nc3nc4ccccc4s3)n2C)cc1	none
Cc1cccc(C(=O)Nc2nnc(Cc3ccccc3)s2)c1	CHX counter 9.3
CCN(CC)S(=O)(=O)c1ccc(N2CCCCC2)c(NC(=O)/C=C/c2ccc(OC)c(OC)c2)c1	none
O=C(CSc1cccs1)NCCc1ccccc1	CHX counter 41.6, Shiga toxin inh active
Cc1ccccc1-n1c(-c2ccco2)n[nH]c1=S	LmPK inh inconclusive, TbPYK inhibitor inconclusive
O=C(NC(=S)Nc1ccccc1N1CCCC1)c1ccco1	Sm TGR inh inconclusive, Giardia FBPA inh 14µM
COC(=O)c1scc(C)c1NC(=O)Nc1ccccc1	none
CCOC(=O)C(NC(=O)c1cccc(Cl)c1)(OCc1ccccc1)C(F)(F)F (stereo not drawn)	CHX counter 19.8, Shiga toxin inh active
Clc1cccc(-c2nnc3sc(-c4ccc5c(c4)OCO5)nn23)c1	none (no result: TbPYK inhibitor)
Cc1cccc(-n2c(O)c(/C=C3/C(c4ccccc4)=Nc4ccccc43)c(=O)[nH]c2=O)c1	CHX counter 20, Shiga toxin inh 32
Cc1ccc(C)c(S(=O)(=O)c2nnn3c2nc(Nc2ccc(C)c(C)c2)c2ccccc23)c1	none (no result: Giardia FBPA inh, LmPK inh, CHX counter, Shiga toxin inh)
COc1ccc(C(=O)O/N=C(\C)c2nccs2)cc1	LmPK inh 7.94µM, TbPYK inhibitor inconclusive, CHX counter 26.4
O=C(NC(NC(=S)Nc1ccccc1C(=O)O)C(Cl)(Cl)Cl)c1ccco1 (stereo not drawn)	CHX counter 31, Shiga toxin inh 45
Cc1cc(=O)[nH]c(SCC(=O)c2ccc(C(C)C)cc2)n1	CHX counter 33.6, Shiga toxin inh 31.9
CCc1nnc(NS(=O)(=O)c2ccc(NC(=S)NC(=O)c3ccc(F)cc3)cc2)s1	Sm TGR inh 45µM
Oc1c(Cl)cc(Cl)cc1C=Nc1ccc2c(c1)OCCO2	CHX counter 68, Shiga toxin inh 117
CC1CC2CCC(O2)C(C)C(=O)OC(C)CC2CCC(O2)C(C)C(=O)OC(C)CC2CCC(O2)C(C)C(=O)OC(C)CC2CCC(O2)C(C)C(=O)O1 (stereo not drawn)	none (no result: Sm TGR inh, LmPK inh, TbPYK inhibitor)
COc1ccccc1/C=N/NC(=O)CNC(=O)c1ccccc1	none
O=C(CS(=O)(=O)c1cccc2nsnc12)N1CCN(c2cccc(C(F)(F)F)c2)CC1	none (no result: Giardia FBPA inh, LmPK inh, CHX counter, Shiga toxin inh)
Cc1nc(-c2ccccc2)nc(Cl)c1Cl	none
COc1ccc(/C=N/n2cnn(Cc3ccccc3Cl)c2=S)cc1	Giardia FBPA inh inconclusive, CHX counter 35.6
Cc1cccc(NCc2ccc(N(C)C)cc2)n1	CHX counter 45, Shiga toxin inh 91
